In PubChem BioAssay AID488969 (Vanderbilt High Throughput Screening Facility, 2010) one finds z-score data, which are given here for 75 molecules.

In all, about 110,000 compounds were measured (“z-score”: median about -0.1, highest 2% from about 2 on). The entries come from a sample that favours the highest values as a whole. The source made the active and inactive calls.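 How the source made its calls: active means z-score in the third read window above 3 or below -3; inactive means the rest.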

Chain of Metabotropic glutamate receptor 8 (Rattus norvegicus) (P70579 whole entry, looked up): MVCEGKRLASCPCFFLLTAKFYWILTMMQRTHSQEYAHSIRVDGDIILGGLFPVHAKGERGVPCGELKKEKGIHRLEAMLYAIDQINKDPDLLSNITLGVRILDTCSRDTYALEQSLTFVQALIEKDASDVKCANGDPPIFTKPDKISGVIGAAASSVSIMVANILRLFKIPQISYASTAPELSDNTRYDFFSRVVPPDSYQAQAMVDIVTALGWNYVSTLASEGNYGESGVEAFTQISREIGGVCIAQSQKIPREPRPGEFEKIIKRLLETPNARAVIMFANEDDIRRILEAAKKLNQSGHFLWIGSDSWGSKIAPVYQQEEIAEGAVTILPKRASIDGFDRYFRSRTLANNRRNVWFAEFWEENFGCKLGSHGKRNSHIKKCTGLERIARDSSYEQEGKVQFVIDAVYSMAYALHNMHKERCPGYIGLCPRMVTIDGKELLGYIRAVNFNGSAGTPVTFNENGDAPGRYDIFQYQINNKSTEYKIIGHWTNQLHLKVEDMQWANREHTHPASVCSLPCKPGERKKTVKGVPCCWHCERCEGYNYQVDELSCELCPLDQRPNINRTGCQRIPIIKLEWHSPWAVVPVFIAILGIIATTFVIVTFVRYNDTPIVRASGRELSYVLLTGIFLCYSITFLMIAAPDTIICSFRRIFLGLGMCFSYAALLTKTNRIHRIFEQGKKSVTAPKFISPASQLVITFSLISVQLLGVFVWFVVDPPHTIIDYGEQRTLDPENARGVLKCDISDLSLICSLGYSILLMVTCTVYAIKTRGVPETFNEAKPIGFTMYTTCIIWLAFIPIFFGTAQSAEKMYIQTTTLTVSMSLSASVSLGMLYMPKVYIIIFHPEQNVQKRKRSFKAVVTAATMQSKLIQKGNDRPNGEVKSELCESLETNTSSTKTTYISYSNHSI

The assay addresses Metabotropic glutamate receptor 8 (Rattus norvegicus) (UniProt P70579). Description: mGluR8 Gi/Go-coupled signaling modulation – cell-based, rat, thallium flux, HTS, primary screen (AID 488969). The note with it: HEK293 rat mGluR8, GIRK (G protein-gated inwardly rectifying potassium channel) thallium flux, FluoZin2; at 10 µM; stronger effect = higher value; submaximal glutamate (EC20) added with thallium.
The molecule `CN1CCN(/C=N/c2c(C#N)cnn2C)CC1` showed a z-score of 0.146. As for `O=C(NN=c1c(=O)c2ccccc2c1=O)c1ccccc1`, the z-score was 6.47 (active). Consider `CCOc1ccc(-c2nnc(NC(=O)CCCOc3cccc(C)c3)o2)cc1`, for which the z-score was 3.62 (active). Next, `CC(C)(C)c1cc[n+](/C(C(=S)NC2CC2)=C(/[O-])c2ccc(Cl)s2)cc1`: -0.275; `CC(NC(=O)COC(=O)c1cc(NS(=O)(=O)c2ccc(Cl)c([N+](=O)[O-])c2)ccc1O)C1CC2CCC1C2` (stereo not given): -0.436; `O=C(COc1ccc(Cl)cc1Cl)NC(=O)N1CCCCC1`: 1.09. Next, `CCc1nc(C)ccc1OC(=O)C12CC3CC(CC(C3)C1)C2`: 0.238; `CCOC(=O)Nc1sc2c(c1C#N)CCC(C)C2` (stereo not given): -0.505. Next, `C=CCNC(=O)c1ccc(-c2nc(-c3ccc(Cl)c(Cl)c3)cs2)cc1`: -0.148; `O=C(Nc1ccc(Cl)cc1)C1CCC(=O)N1Cc1ccccc1Cl` (stereo not given): 0.406; `Cc1cccc(OCCCSc2nc3ccccc3[nH]2)c1`: 0.357.

Molecule `CC(=O)Oc1ccc2c(c1)cc(C)n2C` gave a z-score of 0.458. As for `O=[N+]([O-])c1cc(/C=N/N2CCN(C3c4ccccc4-c4ccccc43)CC2)ccc1Cl`, the figure is 0.148; as for `O=c1[nH]c(-c2cccnc2)nc2ccccc12`, -0.073. Next, `Cc1cccc(NC(=O)COC(=O)c2ccccc2-c2nc3ccccc3s2)c1C`: -0.272; `CCc1nc(SCC(=O)Nc2cc(C)on2)c2c(C)c(C)sc2n1`: -0.346; `CCN1CCN(C(CNC(=O)c2ccc3c(c2)OCO3)c2cccnc2)CC1` (stereo not given): -0.319.

`CC(C)NC(=O)c1nc2ccccc2s1`: the z-score is 3.05 (active).

Regarding `CCC(CC)NC(=O)/C=C/c1ccccc1Cl`, the z-score amounted to -0.178.

On to `Cc1nnc(NC(=O)Cc2cccs2)s1`, for which the z-score came to 2.4. In turn, `CCOC(=O)C(CC)n1cnc2c(nnn2-c2ccc(C)cc2)c1=O` (stereo not given) came in with a z-score of -0.636. As for `O=C(Nc1ccccc1)c1sc(Cl)nc1-c1ccccc1`, the figure is -0.405. Molecule `CC(C)c1cc(-c2n[nH]c(=S)n2Cc2ccccc2)cs1` came in with a z-score of 1.35. As for `COc1ccc(C(=O)Nc2c(C)ccc3nsnc23)cc1[N+](=O)[O-]`, the figure is 0.723; as for `Cc1ccc(C)c(OCC(=O)Nc2nc3ccc([N+](=O)[O-])cc3s2)c1C`, 2.46. As for `COc1nc(-c2ccccc2)ccc1-c1noc(-c2ccccc2F)n1`, the figure is 0.0977; as for `CCOC(=O)c1c(NC(=O)c2ccco2)sc2c1CCCCC2`, -0.506; as for `COc1ccc(C(=O)N2CCC(C(=O)c3ccc(F)cc3)CC2)cc1`, -1.67.

Take `COc1ccc(OC)c(NC(=O)CSCc2cnn(-c3ccccc3)c2-n2cccc2)c1`: the z-score is 0.126. As for `CC(C)(C)C(=O)Nc1cc(NC(=O)C(C)(C)C)cc(C(=O)Nc2cc(C(=O)O)cc(C(=O)O)c2)c1`, the figure is 0.00761. The molecule `CCn1c(CSc2nc3ccccc3s2)n[nH]c1=S` yielded a z-score of 0.155. As for `COc1ccc(C(=O)NC(=S)NCCO)cc1Br`, the figure is 4.72 (active).

Turning to `Cc1ccc(NC(=S)N=Nc2c(O)n(C)c3ccc(S(=O)(=O)N4CCOCC4)cc23)cc1`, the z-score was 3.93 (active).

`Cc1ccc(NC(=O)CCC(=O)NNC(=O)COc2ccccc2)c(C)c1`: the z-score was -0.385. Next, `CC(C)Cc1nc2oc3c(NCCCN4CCOCC4)ncnc3c2c2c1CCC2`: 0.0144; `O=C(N/N=C/c1ccc(Sc2ccccn2)o1)c1cc2ccccc2cc1O`: 6.43 (active).

As for `Cc1ccc(/C=C(\C#N)C(=O)Nc2c(C)cccc2C)s1`, the z-score is -0.0444. As for `CCOC(=O)c1c(NC(=S)Nc2ccc(C)cc2)sc2c1CCC2`, the figure is -0.0357; as for `CCSc1nnc(NC(=O)CC)s1`, 5.27 (active). Next, `COc1ccccc1N(CC(=O)Nc1ccccc1C(=O)NC(C)C)S(C)(=O)=O`: -0.955.

The molecule `O=C1CCCCC(=O)c2ccccc2N1` gave a z-score of 2.21.

Regarding `COc1ccc(-c2noc(-c3ccc(Cl)cc3[N+](=O)[O-])n2)cc1OC`, the z-score turned out to be -0.0457. As for `CCN(CC(O)COc1ccc(OCC(O)CN(CC)C2CCCCC2)cc1)C1CCCCC1` (stereo not given), the figure is 2.32; as for `Cc1cccc(C(=O)/C=C2/c3ccccc3CC(C)(C)N2C)c1`, -0.509; as for `CC(=O)NC(Cc1ccccc1C)C(=O)NC1CCN(c2ncccc2[N+](=O)[O-])CC1` (stereo not given), -0.207.

In the case of `Cc1cc(Cl)c(S(=O)(=O)Nc2ccc(Cl)cn2)cc1OCC(N)=O`, the z-score was 0.203.

The molecule `CCSC1=N/C(=C\c2ccc(OC)cc2)C(=O)N1` had a z-score of -0.286.

Molecule `Cc1ccc2c(c1)c1c(n2CC(O)Cn2nc(C)c(Br)c2C)CCCC1` (stereo not given) came in with a z-score of 0.191. In turn, `O=C(N=Nc1c(O)n(Cc2ccccc2)c2ccccc12)c1ccc(O)cc1` yielded a z-score of -0.143. On to `Oc1c(Cl)cc(Cl)c2c1NCCC2`, for which the z-score was 5.54 (active). As for `COc1ccccc1NC(=S)Nc1cccc2cnccc12`, the figure is -0.138.

`O=c1oc(-c2ccco2)nc2ccccc12` returned a z-score of -0.973. With `COc1cc(CNCC(C)C)cc(Br)c1OCC(=O)Nc1ccccc1`, the z-score was determined as 2.21. As for `Cc1cc(C(=O)CSc2nnc(-c3ccccc3)n2C)c(C)n1C`, the figure is -0.546; as for `CC(C)CC(=O)Nc1ccc(C(=O)NNC(=O)C(c2ccccc2)c2ccccc2)cc1`, -0.258. For the molecule `S=c1[nH]nc(-c2ccccn2)n1/N=C/c1ccc(Br)s1`, the z-score was 5.6 (active). Next, `COc1ccc(-c2nnn(CC(=O)N3CCN(c4ccccc4OC)CC3)n2)cc1`: -0.289; `CCN(CC)CCCN1C(=O)c2oc3ccccc3c(=O)c2C1c1cccc(OC)c1OC` (stereo not given): 0.625; `Cc1ccc(NC(=O)CSc2nc3ccccc3c3nc(CCc4c(C)n[nH]c4C)nn23)cc1F`: -0.264. As for `Cc1ccc(-c2nnc(SCC(=O)Nc3ccc4c(c3)OCCO4)n2N)cc1`, the figure is 14.1 (active); as for `CCOc1ccccc1N1CCN(Cc2cccc(OC)c2O)CC1`, -0.0607.

`COc1cc(OC)cc(C(=O)N[C@H](C(=O)N2CCc3ccccc32)C(C)C)c1` returned a z-score of -0.177. Consider `COc1cc(/C=C2\SC(=S)NC2=O)ccc1OS(=O)(=O)c1ccccc1`, for which the z-score was 15.1 (active). As for `COc1c2occc2cc2ccc(=O)oc12`, the figure is -0.548.

Molecule `Cc1ccccc1NC(=O)C1CCCN1S(=O)(=O)c1cccc2cccnc12` (stereo not given) had a z-score of -0.0844. Next, `CC1CCCCN1CC(=O)NC(=O)NCc1ccccc1` (stereo not given): -0.261; `COc1cc(SC#N)ccc1N=Cc1c(C)[nH]n(-c2ccc(C)cc2C)c1=O`: -0.204; `O=C(COC(=O)Cc1c(Cl)cccc1Cl)Nc1ccc(OC(F)(F)F)cc1`: 0.262.

In turn, `c1ccc2c(c1)c1ccccc1n2CN1CCOCC1` displayed a z-score of -0.144. Next, `Cc1ccc(C(=O)NNC(=S)NC(=O)COc2ccccc2)cc1`: 6.25 (active). As for `S=c1[nH]nc(COc2ccccc2)n1/N=C/c1cccs1`, the figure is 0.649; as for `O=C(CN1CCCCC1)Nc1cccc(Cl)c1Cl`, -0.108; as for `Oc1[nH]c2ccccc2c1C=NCC1CCCO1` (stereo not given), -0.00202. As for `CCOCCCn1c(=N)c(C(N)=S)cc2c(=O)n3cccc(C)c3nc21`, the figure is 2; as for `CCC(=O)NC(=S)Nc1ccc(NC(=O)COc2ccc(Cl)cc2Cl)cc1`, -0.124.
